From PubChem BioAssay AID2291 (The Scripps Research Institute Molecular Screening Center, 2010) come the findings set out here.

About 75 (0.5%) of roughly 16,000 compounds were called active. Rule as the data show it: active = inhibition above about 30%; inactive = the rest. The sample as a whole holds a higher share of actives than the screen did.

Chain of Protein phosphatase methylesterase 1 (Homo sapiens) (Q9Y570 whole entry, looked up): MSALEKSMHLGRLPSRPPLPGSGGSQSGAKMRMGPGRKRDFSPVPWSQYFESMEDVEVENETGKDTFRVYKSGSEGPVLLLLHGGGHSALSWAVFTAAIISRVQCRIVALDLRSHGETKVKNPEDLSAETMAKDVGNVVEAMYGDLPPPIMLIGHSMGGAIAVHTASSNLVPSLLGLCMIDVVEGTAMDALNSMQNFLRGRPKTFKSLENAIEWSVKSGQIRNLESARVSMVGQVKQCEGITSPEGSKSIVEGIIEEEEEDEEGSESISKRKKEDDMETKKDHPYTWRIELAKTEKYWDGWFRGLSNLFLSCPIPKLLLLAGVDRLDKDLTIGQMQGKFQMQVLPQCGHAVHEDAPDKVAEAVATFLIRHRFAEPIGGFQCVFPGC

This assay has as its target Protein phosphatase methylesterase 1 (Homo sapiens) (UniProt Q9Y570). The experiment in a line: Maybridge compound blocking human PME-1 (AID 2291). The settings on record: recombinant PME-1, FP-Rh probe fluorescence polarization; at 9 µM; active compounds read high. A general note: Fluorescence polarisation rises when a labelled molecule tumbles more slowly, as on binding a larger partner.
The inhibition is the drop in the measured response relative to a control, in per cent. For `CCCC1NC(=O)NC(C)=C1C(=O)OCC` (configuration not stated), the inhibition was -4.5% (inactive). For `COC(=O)c1ccccc1-c1c2ccc(=O)cc-2oc2cc(O)ccc12` the value was 61.2% (active); for `O=S(=O)(Nc1ccc2[nH]ccc2c1)c1cccs1`, 3.17% (inactive); for `CCOC(=O)C1=C(C)NC(=O)NC1c1ccc(-c2cccc([N+](=O)[O-])c2)o1` (configuration not stated), -24.2% (inactive).

With `O/N=C/c1sccc1Oc1ccccc1`, the inhibition was 5.19% (inactive). The value for `COC(=O)c1scc(S(=O)(=O)Cc2ccco2)c1N/N=C(\C#N)S(=O)(=O)C(C)C` was 7.89% (inactive). Turning to `O=C(Nc1ccccc1-c1ccccc1)c1cccs1`, the inhibition was -1.11% (inactive).

For the molecule `O=C1CC(c2ccccc2)C(=O)N1Cc1cccs1` (configuration not stated), the inhibition was -0.212% (inactive). As to `Fc1ccc(COc2ccc(-c3nnco3)cc2)cc1`, the inhibition is 4.75% (inactive). The value for `O/N=C(\c1ccccc1)c1ccccn1` was 1.61% (inactive); that for `OC(c1ccncc1)c1c[nH]c2ccccc12` (configuration not stated) was -0.868% (inactive); that for `O=C(/C(=N\N=C\c1ccc2c(c1)OCO2)c1ccccc1)c1ccccc1` was 4.75% (inactive). For `CCOC(=O)c1cnc2c(S(=O)(=O)C(C)C)csc2c1Sc1cccc(Cl)c1` the value was 3.84% (inactive). As to `COc1ccc(COCC(O)CN2CCC(C(N)=O)CC2)cc1` (configuration not stated), the inhibition was 1.38% (inactive).

In the case of `FC(F)(F)C1=CC=NCCN1`, the inhibition was 10.1% (inactive).

For the molecule `CN1CCCCC(C2=C(Cl)C(=O)CCC2)C1=O` (configuration not stated), the inhibition was 3.98% (inactive). The value for `CSc1nc(N)c2ccccc2n1` was 4.47% (inactive); that for `O=C(Sc1ccccc1)c1ccc(C(F)(F)F)cc1` was -0.43% (inactive); that for `Cc1ccc(NC(=S)C(C#N)C(=O)N2CCCC2)c(C)c1` (configuration not stated) was -4.1% (inactive). As to `CCCc1c(C(=O)Nc2ccc(F)cc2)cnn1-c1ccccc1`, the inhibition was 3.87% (inactive). For `O=C(CNC(=O)c1ccccc1F)c1ccc(Br)cc1` the value was -7.48% (inactive); for `COC(=O)c1ccccc1N(C)C(=O)c1cc(OC)c(OC)c(OC)c1`, 0.643% (inactive); for `N#CC(Cc1ccccc1)Sc1ccccc1` (configuration not stated), 3.19% (inactive). The value for `CC(C)(C)c1cc(C(=O)N/N=C/c2ccc([N+](=O)[O-])s2)n[nH]1` was 4.23% (inactive).

Consider `Cc1cc2nc(C)c(C)nc2cc1C`, for which the inhibition was -1.82% (inactive).

Turning to `O=C(NCc1ccc2c(c1)OCO2)c1cccc2c1OCCCO2`, the inhibition is -4.73% (inactive). For `CCOC(=O)C(O)(NC(=O)Nc1ccccc1)C(F)(F)F` (configuration not stated) the value was 6.03% (inactive); for `Nc1nc(C23CC4CC(CC(C4)C2)C3)cs1`, 8.45% (inactive).

Consider `COC(=O)c1cnc(Oc2ccc(N)cc2)cc1C(F)(F)F`, for which the inhibition is 0.526% (inactive). Regarding `CSc1nccc(-c2ccc(S(=O)(=O)n3nc(C)c(Br)c3C)s2)n1`, the inhibition was -1.68% (inactive). The value for `COc1ccc(CCNCC(O)Cn2ccc3ccccc32)cc1OC` (configuration not stated) was -0.35% (inactive); that for `CSc1ccc(C(F)(F)F)cc1C(=O)/C=C/N(C)C` was -0.344% (inactive); that for `O=C1C(Cl)=C(Oc2cc(Cl)c(Cl)cc2Cl)C(=O)c2ccccc21` was 33.4% (active). The value for `CC(C)(C)c1ccc(NC(=O)c2ccco2)c(NC(=O)C(Cl)(Cl)Cl)c1` was 2.58% (inactive). Turning to `CSc1ccc(C(F)(F)F)cc1NC(=S)Nc1ccccc1`, the inhibition is 0.0132% (inactive). The value for `COC(=O)c1sc(SC)c(-c2ccn[nH]2)c1C` was 2.07% (inactive); that for `Cc1nc(-c2nnc(SCC(=O)c3ccc(F)cc3)n2C)cs1` was 3.93% (inactive). The value for `COC(=O)c1sccc1Oc1ccc(Cl)cc1[N+](=O)[O-]` was 2.05% (inactive). For `NC(=S)N/N=C\Cc1nnnn1-c1ccc(Cl)cc1` the value was 1.94% (inactive); for `CN(Cc1nnc(-c2ccc3ccccc3c2)o1)c1nnc(C(F)(F)F)s1`, 3.28% (inactive); for `N#Cc1cccnc1NNC(=O)c1ccccc1C(=O)O`, -1.06% (inactive). Take `CC1CN=C(N(Cc2cccnc2)C(=O)Nc2ccc(Cl)c(Cl)c2)S1` (configuration not stated): the inhibition is -62.8% (inactive). Consider `COC(=O)c1cc(OC)c(OC)cc1NC(=O)CSc1ccc(Cl)cc1`, for which the inhibition is 5.14% (inactive). With `O=C(Nn1cnnc1)c1cccs1`, the inhibition was 5.13% (inactive). The value for `CN(NS(=O)(=O)CS(C)(=O)=O)c1ncccc1[N+](=O)[O-]` was 5.17% (inactive); that for `CC1=CC(=O)C(CCC2=CC(=O)C(C)=CC2=O)=CC1=O` was -5.46% (inactive); that for `Cc1cccc(Cl)c1NC(=S)NCCNC(=O)OC(C)(C)C` was -2.72% (inactive). As for `Clc1ccc(C2=NN(Cc3ccccc3)CC2)s1`, the inhibition is 2.04% (inactive).

On to `O=C(Nc1ccccc1)O/N=C1/CCCc2occc21`, for which the inhibition was -1.78% (inactive).

Take `CCOC(=O)c1c(C)nn(-c2ncccc2NC(=O)Nc2cccc(Cl)c2Cl)c1C`: the inhibition was 37.4% (active). For `Cc1cc(NCc2cccnc2)no1` the value was 1.95% (inactive); for `CC1=NOC(=O)/C1=C\c1ccccc1`, 3.58% (inactive). For `COc1ccccc1C1CCN(c2ccc([N+](=O)[O-])cn2)CC1` the value was 3.68% (inactive). Turning to `O=c1[nH]/c(=C/c2ccc(OC(F)(F)F)cc2)c(=O)[nH]/c1=C/c1ccc(OC(F)(F)F)cc1`, the inhibition was -0.938% (inactive). As for `COCn1nnc2ccccc21`, the inhibition was 0.294% (inactive).

On to `CCOC(=O)c1c(-c2ccco2)csc1NC(=O)Nc1ccc(Cl)cc1`, for which the inhibition is -41.9% (inactive). Take `O=[N+]([O-])c1ccc(N2CCC2)cc1`: the inhibition is 0.196% (inactive).

Regarding `Cc1nc2ccccn2c1C(=O)N/N=C/c1cn(-c2ccccc2)nc1-c1cccs1`, the inhibition is 1.07% (inactive). Turning to `NNC(=O)c1cc2ccccc2s1`, the inhibition is 7.18% (inactive). As for `CSc1c(C#N)c(N)nc(SCC(=O)c2ccc(OC(F)F)cc2)c1C#N`, the inhibition was -10.3% (inactive). With `N#Cc1nccnc1N1CCN(c2ccccc2)CC1`, the inhibition was 1.69% (inactive). In the case of `CCOC(=O)C(=CNc1cc(C(F)(F)F)ccc1NCc1ccccc1)C(=O)OCC`, the inhibition was 1.63% (inactive). The value for `N#C/C(=C\c1ccsc1Sc1ccc(Cl)cc1)S(=O)(=O)c1ccc(Cl)cc1` was -9.13% (inactive); that for `COc1cc(NC(=O)COc2cc(Cl)c(Cl)cc2Cl)cc(OC)c1OC` was -4.1% (inactive); that for `O=C(O)C1CC2CC1CCC2O` (configuration not stated) was 4.17% (inactive). The value for `Cc1ccc(OC(=O)c2nn(-c3ccccc3)nc2C)c([N+](=O)[O-])n1` was -1.37% (inactive). For `O=C(Nc1cc2ccccc2s1)N1CCN(Cc2c(F)cccc2Cl)CC1` the value was 0.279% (inactive); for `O/N=C/c1ccc(F)c(Cl)c1`, 2.78% (inactive). Regarding `O=C(O)c1nccnc1C(=O)O`, the inhibition was 5.09% (inactive). For `COc1cccc(NC(=S)NNC(=S)NC2CC3CCC2C3)c1` (configuration not stated) the value was 5.71% (inactive). As to `CCCCCCCCCCCCCC#CC(O)C(N)CO` (configuration not stated), the inhibition is -4.1% (inactive). For `CS(=O)(=NC(=O)c1cc2ccccc2o1)c1ccc(Cl)cc1` (configuration not stated) the value was 4.96% (inactive); for `Cc1ccc2oc(-c3cccs3)nc2c1`, 2.37% (inactive). As to `NNC(=O)CSc1nnc(-c2ccccc2)n1-c1ccccc1`, the inhibition was 3.4% (inactive). The value for `NNC(=O)c1csc(-c2ccc(C(F)(F)F)cn2)n1` was 4.74% (inactive). The value for `Cn1c(S(=O)(=O)O)nc2ccccc21` was 3.94% (inactive); that for `N#CCSc1ccc2ccccc2c1` was 3.36% (inactive); that for `CC(C)CC(NC(=O)OC(C)(C)C)C(=O)OCc1ccc(CC(=O)O)cc1` (configuration not stated) was -2.54% (inactive). For `NNC(=O)c1ccc(Cl)cc1Cl` the value was 15.5% (inactive).

Consider `CCOC(=O)c1c(NC(=S)Nc2ccccc2)sc2c1CCN(C)C2`, for which the inhibition was -2.27% (inactive). With `O=C1c2cc(S(=O)(=O)Oc3ccccc3)ccc2-c2ccc(S(=O)(=O)Oc3ccccc3)cc21`, the inhibition was 5.56% (inactive). Turning to `OCCNc1nc2ccccc2[nH]1`, the inhibition is -2.41% (inactive). The value for `CN(C)/C=C1/C(=O)NN=C1CSc1ccc(Cl)cc1` was 4.88% (inactive). The value for `Cc1ccc(S(=O)(=O)NC(=O)NCCSCc2ccco2)cc1` was 5.18% (inactive). Turning to `COc1cc(CC/C(C)=N/O)ccc1O`, the inhibition was 3.22% (inactive). With `CC1(NC(=O)OCc2ccccc2)CC1NC(=O)OCc1ccccc1` (configuration not stated), the inhibition is -1.61% (inactive).

On to `CC(=O)OC1=CCC2C3CC[C@@]4(C)CC(OC(C)=O)CCC4(C)C3C(OC(C)=O)CC12C` (some centres not stated), for which the inhibition is -6.54% (inactive). For `NC(CC(=O)O)c1ccccc1` (configuration not stated) the value was 6.22% (inactive). For the molecule `COc1ccccc1NC(=O)c1ccc(C#Cc2ccccc2)o1`, the inhibition was -10.2% (inactive). Consider `COc1ccc(-c2ccc(/C=N/NC(=O)CCc3ccc(O)cc3)s2)cc1`, for which the inhibition was -3.06% (inactive). For `Cc1nc(C)c(-c2ccnc(-c3ccc(Cl)cc3)n2)s1` the value was 4.12% (inactive); for `O=C(O)c1ccccc1/C=N/Nc1cc(Cl)ccc1Cl`, 6.19% (inactive); for `CC1=C(C(=O)O)N2C(=O)[C@H](NC(=O)[C@@H](N)c3ccccc3)C2SC1` (some centres not stated), 0.953% (inactive). On to `COc1ccc(-c2nnc(SCC(O)C(F)(F)F)n2-c2cccc(OC)c2)cc1` (configuration not stated), for which the inhibition is 1.14% (inactive). For `CS/C(N)=N/N=C/c1cccs1`, the inhibition was 1.26% (inactive). For `COC(=O)c1ccccc1NC(=O)c1ccc(Oc2cc(Cl)cc(Cl)c2)o1` the value was -2.65% (inactive); for `Cc1ccc(/C=c2\sc3nc4ccccc4n3c2=O)o1`, 7.34% (inactive); for `FC(F)(F)c1ccc(Cl)c(NC(=S)NN=C2CCCCCC2)c1`, 0.88% (inactive). For `Cn1c(=O)c(/C(N)=N/OC(=O)c2ccccc2Cl)cn(-c2ccccc2)c1=O`, the inhibition is -0.69% (inactive).

Regarding `Cc1cc2nsnc2cc1Cl`, the inhibition was 0.257% (inactive).

For the molecule `CCCCCCCCc1ccc(C(=O)O)cc1`, the inhibition is 1.13% (inactive). The value for `COc1cccc(/C=N/NC(=S)Nc2cc(C(F)(F)F)cc(C(F)(F)F)c2)c1O` was 5.97% (inactive).
